The values below come from PubChem BioAssay (NCATS).

Where “and” joins values, the source holds several entries; their conditions need not be identical. Identical values can stand only once. Results filed as inconclusive are left out. Calls of active or inactive are those of the source. Unless noted, calls come from the whole dose curve; as a rule, active = well fitted curve in the direction sought with a large enough effect; inconclusive = small, poorly fitted or top-dose-only effect, or another doubt; inactive = no such curve, though single readings can be large; an effect the other way counts as inactive or inconclusive.

The first experiment in a line: qHTS Assay for Identifying Gametocytocidal Compounds (AID 743244).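 For max response: % is set by controls: 0 for no effect and ±100 for the full control effect; actives lower the fluorescent signal which means gametocytes are killed.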 Note: potency is the fitted concentration of half-maximal effect. Particulars: P. falciparum 3D7 stage III-V gametocytes, alamarBlue, 72 h; max response: stronger effect = lower value. The method, boiled down:
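Viability read-out was resazurin reduction (alamarBlue, 24 h) measured at Ex 525/Em 598 nm. Beforehand, late-stage (III-V) 3D7 P. falciparum gametocytes at 20,000 cells/well were incubated with compound 72 h at 37C under 5% CO2.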
On the technique in general: In qHTS, concentration-response curves come from the screen itself.
`O=C(NCCCNc1nc(Nc2cccc(NC(=O)N3CCCC3)c2)ncc1I)c1cccs1`: the max response was -18.4% (inactive) and -12.2% (inactive).

On to `CCCCc1nc2cc(C=CC(=O)NO)ccc2n1CCN(CC)CC`, for which the Potency is 3.72 µM (active).

As for `COc1cc(=C2C=c3ccccc3=N2)[nH]c1=Cc1[nH]c(C)cc1C`, the Potency is 7.43 µM (active).

For `O=C(NC1CCNCC1)c1[nH]ncc1NC(=O)c1c(Cl)cccc1Cl`, the Potency was 1.32 µM (active) and 2.64 µM (active).

Turning to `COc1ccc(CC2c3cc(OC)c(OC)cc3CC[N+]2(C)CCC(=O)OCCCCCOC(=O)CC[N+]2(C)CCc3cc(OC)c(OC)cc3C2Cc2ccc(OC)c(OC)c2)cc1OC` (stereo not drawn), the max response was 8.81% (inactive).

As to `CC(C)(O)CCc1ccc(OCc2cc(-c3cccc(OC(F)F)c3)c3ncccc3c2)cc1`, the max response is 9.3% (inactive).

Regarding `O=C(NCCS(=O)(=O)c1ccc(C(F)(F)F)cn1)c1ccc(Cl)cc1`, the max response was 12.1% (inactive).

Regarding `c1ccc2c(CCNc3ccc(Nc4ccncc4)cc3)c[nH]c2c1`, the Potency was 9.35 µM (active).

Regarding `CC(=O)Nc1sc2c(c1-c1nc3ccccc3s1)CNC2`, the max response is 20.9% (inactive).

Take `C=CCn1c(=O)c2cnc(Nc3ccc(N4CCN(C)CC4)cc3)nc2n1-c1cccc(C(C)(C)O)n1`: the Potency is 3.32 µM (active).

For `C1=CCOCc2cc(ccc2OCCN2CCCC2)Nc2nccc(n2)-c2cccc(c2)OCC1`, the max response was 17.1% (inactive).

For the compound `C1Cc2[nH]nc(-c3nn[nH]n3)c2C1`, the max response was 38.3% (inactive).

On to `Cc1cc(Nc2cc(N3CCN(C)CC3)nc(C=Cc3ccccc3)n2)n[nH]1`, for which the Potency was 8.33 µM (active).

As to `O=C(C=Cc1cccnc1)NCCCCC1CCN(C(=O)c2ccccc2)CC1`, the max response was 33.6% (inactive).

`Cc1nc2ccc(CN(C)c3ccc(C(=O)N[C@@H](CCC(=O)O)C(=O)O)s3)cc2c(=O)[nH]1`: the max response is 16% (inactive) and -8.64% (inactive).

A short description of a further experiment: qHTS profiling for inhibitors of Plasmodium falciparum (3D7) proliferation (AID 743322; call rule not given here;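 note: infected erythrocytes exposed to compound for 72 h before lysis; 100% = DMSO vehicle wells and 0% = 0.29 µM artemisinin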). Particulars: P. falciparum 3D7 proliferation; at 28.7 µM (top of the series). The method, boiled down:
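Parasite DNA was quantified by SYBR Green I fluorescence (ex 485, em 535 nm) after overnight lysis in saponin/Triton buffer at room temperature. Cultures at 0.3% parasitemia and 2.5% hematocrit were first exposed to compound for 72 h at 37 C; signals were normalised to artemisinin (0.29 uM) and vehicle wells.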
On to `O=C(NCCCNc1nc(Nc2cccc(NC(=O)N3CCCC3)c2)ncc1I)c1cccs1`, for which the remaining parasite growth % (stronger effect = lower value) is 2.01% and 8.72%.

In the case of `NC(=O)c1c(OCc2c(F)cc(Br)cc2F)nsc1NC(=O)NCCCCN1CCCC1`, the remaining parasite growth % (stronger effect = lower value) was -0.239%.

As to `CCCCc1nc2cc(C=CC(=O)NO)ccc2n1CCN(CC)CC`, the remaining parasite growth % (stronger effect = lower value) was -0.311%.

Consider `COc1cc(=C2C=c3ccccc3=N2)[nH]c1=Cc1[nH]c(C)cc1C`, for which the remaining parasite growth % (stronger effect = lower value) amounted to 2.05%.

On to `O=C(NC1CCNCC1)c1[nH]ncc1NC(=O)c1c(Cl)cccc1Cl`, for which the remaining parasite growth % (stronger effect = lower value) was 5.64% and 1.64%.

With `CCOc1cc2ncc(C#N)c(Nc3ccc(F)c(Cl)c3)c2cc1NC(=O)C=CCN(C)C`, the remaining parasite growth % (stronger effect = lower value) is -0.461%.

As for `CC(C)(O)CCc1ccc(OCc2cc(-c3cccc(OC(F)F)c3)c3ncccc3c2)cc1`, the remaining parasite growth % (stronger effect = lower value) was determined as 37.5%.

As for `COc1cc(OC2CCN(C)CC2)ccc1Nc1ncc2c(n1)n(C1CCCC1)c(=O)n2C`, the remaining parasite growth % (stronger effect = lower value) turned out to be 9.94%.

For the compound `O=C(NCCS(=O)(=O)c1ccc(C(F)(F)F)cn1)c1ccc(Cl)cc1`, the remaining parasite growth % (stronger effect = lower value) is 98.8%.

For the compound `c1ccc2c(CCNc3ccc(Nc4ccncc4)cc3)c[nH]c2c1`, the remaining parasite growth % (stronger effect = lower value) is 1.57%.

For the compound `CCN(CC)CCCCNc1ncc2cc(-c3cc(OC)cc(OC)c3)c(NC(=O)NC(C)(C)C)nc2n1`, the remaining parasite growth % (stronger effect = lower value) is -0.484%.

Consider `CC(=O)Nc1sc2c(c1-c1nc3ccccc3s1)CNC2`, for which the remaining parasite growth % (stronger effect = lower value) was 100%.

With `C=CCn1c(=O)c2cnc(Nc3ccc(N4CCN(C)CC4)cc3)nc2n1-c1cccc(C(C)(C)O)n1`, the remaining parasite growth % (stronger effect = lower value) was 11.1%.

As to `Cc1ccc(C(N)=O)cc1Nc1nccc(-c2cn(C(C)C)c3cnccc23)n1`, the remaining parasite growth % (stronger effect = lower value) was -1.17%.

`C1Cc2[nH]nc(-c3nn[nH]n3)c2C1`: the remaining parasite growth % (stronger effect = lower value) amounted to 48.8%.

On to `Cc1cc(Nc2cc(N3CCN(C)CC3)nc(C=Cc3ccccc3)n2)n[nH]1`, for which the remaining parasite growth % (stronger effect = lower value) is 0.147%.

On to `O=C(C=Cc1cccnc1)NCCCCC1CCN(C(=O)c2ccccc2)CC1`, for which the remaining parasite growth % (stronger effect = lower value) is 81.9%.

A further experiment is described as follows: qHTS profiling for inhibitors of Plasmodium falciparum (DD2) proliferation (AID 743323; call rule not given here). The conditions noted are these: lower = more inhibition; at 28.7 µM (top of the series). The essentials:
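Parasite proliferation measured via DNA-dye fluorescence, as uninfected erythrocytes lack DNA. Cultures at 0.3% parasitemia and 2.5% hematocrit incubated 72 h with compound; signal scaled between vehicle and 0.29 uM artemisinin wells.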
As to `O=C(NCCCNc1nc(Nc2cccc(NC(=O)N3CCCC3)c2)ncc1I)c1cccs1`, the activity, percent of control was 5.54% and 10.1%.

Turning to `CCCCc1nc2cc(C=CC(=O)NO)ccc2n1CCN(CC)CC`, the activity, percent of control was -0.413%.

As for `COc1cc(=C2C=c3ccccc3=N2)[nH]c1=Cc1[nH]c(C)cc1C`, the activity, percent of control was found to be 1.12%.

Turning to `CCOc1cc2ncc(C#N)c(Nc3ccc(F)c(Cl)c3)c2cc1NC(=O)C=CCN(C)C`, the activity, percent of control stood at 3.39%.

Regarding `O=C(NCCS(=O)(=O)c1ccc(C(F)(F)F)cn1)c1ccc(Cl)cc1`, the activity, percent of control turned out to be 98.7%.

On to `c1ccc2c(CCNc3ccc(Nc4ccncc4)cc3)c[nH]c2c1`, for which the activity, percent of control was 6.37%.

Consider `CCN(CC)CCCCNc1ncc2cc(-c3cc(OC)cc(OC)c3)c(NC(=O)NC(C)(C)C)nc2n1`, for which the activity, percent of control stood at 1.21%.

For `CC(=O)Nc1sc2c(c1-c1nc3ccccc3s1)CNC2`, the activity, percent of control is 96.7%.

In the case of `C=CCn1c(=O)c2cnc(Nc3ccc(N4CCN(C)CC4)cc3)nc2n1-c1cccc(C(C)(C)O)n1`, the activity, percent of control amounted to 6.29%.

`Cc1ccc(C(N)=O)cc1Nc1nccc(-c2cn(C(C)C)c3cnccc23)n1`: the activity, percent of control came out at 0.145%.

Take `Cc1cc(Nc2cc(N3CCN(C)CC3)nc(C=Cc3ccccc3)n2)n[nH]1`: the activity, percent of control worked out at 3.11%.

The nature of the next experiment: qHTS profiling for inhibitors of Plasmodium falciparum (HB3) proliferation (AID 743324).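 Note: 100% = DMSO vehicle wells and 0% = artemisinin-treated control wells.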 The conditions noted are these: Plasmodium falciparum HB3 blood-stage proliferation; at 28.7 µM (top of the series). The essentials: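 SYBR Green fluorescence (485 ex/535 em) of lysed cultures, incubated overnight at room temperature in the dark, quantifies parasite DNA. Infected erythrocytes at 0.3% parasitemia and 2.5% hematocrit were exposed 72 h; values normalized to DMSO and 0.29 uM artemisinin controls.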
Turning to `O=C(NCCCNc1nc(Nc2cccc(NC(=O)N3CCCC3)c2)ncc1I)c1cccs1`, the remaining proliferation (% of control), lower = more inhibition is 1.48% and 5.6%.

On to `NC(=O)c1c(OCc2c(F)cc(Br)cc2F)nsc1NC(=O)NCCCCN1CCCC1`, for which the remaining proliferation (% of control), lower = more inhibition is 2.02%.

Consider `CCCCc1nc2cc(C=CC(=O)NO)ccc2n1CCN(CC)CC`, for which the remaining proliferation (% of control), lower = more inhibition is -0.411%.

For the compound `COc1cc(=C2C=c3ccccc3=N2)[nH]c1=Cc1[nH]c(C)cc1C`, the remaining proliferation (% of control), lower = more inhibition is 1.42%.

With `O=C(NC1CCNCC1)c1[nH]ncc1NC(=O)c1c(Cl)cccc1Cl`, the remaining proliferation (% of control), lower = more inhibition is 9.9% and 2.81%.

Take `CCOc1cc2ncc(C#N)c(Nc3ccc(F)c(Cl)c3)c2cc1NC(=O)C=CCN(C)C`: the remaining proliferation (% of control), lower = more inhibition is 0.199%.

Turning to `CC(C)(O)CCc1ccc(OCc2cc(-c3cccc(OC(F)F)c3)c3ncccc3c2)cc1`, the remaining proliferation (% of control), lower = more inhibition worked out at 15.5%.

In the case of `COc1cc(OC2CCN(C)CC2)ccc1Nc1ncc2c(n1)n(C1CCCC1)c(=O)n2C`, the remaining proliferation (% of control), lower = more inhibition was 1.94%.

On to `O=C(NCCS(=O)(=O)c1ccc(C(F)(F)F)cn1)c1ccc(Cl)cc1`, for which the remaining proliferation (% of control), lower = more inhibition came to 99.7%.

For `c1ccc2c(CCNc3ccc(Nc4ccncc4)cc3)c[nH]c2c1`, the remaining proliferation (% of control), lower = more inhibition was -0.777%.

Turning to `CCN(CC)CCCCNc1ncc2cc(-c3cc(OC)cc(OC)c3)c(NC(=O)NC(C)(C)C)nc2n1`, the remaining proliferation (% of control), lower = more inhibition is 0.178%.

On to `CC(=O)Nc1sc2c(c1-c1nc3ccccc3s1)CNC2`, for which the remaining proliferation (% of control), lower = more inhibition stood at 74.7%.

With `Cc1ccc(C(N)=O)cc1Nc1nccc(-c2cn(C(C)C)c3cnccc23)n1`, the remaining proliferation (% of control), lower = more inhibition was -1.54%.

Consider `Cc1cc(Nc2cc(N3CCN(C)CC3)nc(C=Cc3ccccc3)n2)n[nH]1`, for which the remaining proliferation (% of control), lower = more inhibition came to 0.814%.

On to `O=C(C=Cc1cccnc1)NCCCCC1CCN(C(=O)c2ccccc2)CC1`, for which the remaining proliferation (% of control), lower = more inhibition amounted to 46.3%.
